Source: PubChem BioAssay AID492953 (The Scripps Research Institute Molecular Screening Center, 2010)
Out of some 340,000 compounds screened, about 4,200 (1.2%) were called active. The sample as a whole holds a higher share of actives than the screen did. Unmarked numbers belong to inactive results.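 Rule for the calls: active = inhibition above the mean of all tested compounds plus 3 SD (cut at about 24% in these data); inactive = the rest.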

These molecules were tested against Platelet-activating factor acetylhydrolase IB subunit alpha2 (Homo sapiens) (UniProt P68402) (assay: PAFAH1B2 enzyme inhibitors, primary screen, biochemical, fluorescence polarization, human (AID 492953;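 note: 0% = enzyme with DMSO and 100% = wells lacking PAFAH1B2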)). Settings: recombinant PAFAH1B2, FP-rhodamine activity probe, at 3.39 µM, hits give high values.
Platelet-activating factor acetylhydrolase IB subunit alpha2 (Homo sapiens), sequence (P68402 whole entry, looked up): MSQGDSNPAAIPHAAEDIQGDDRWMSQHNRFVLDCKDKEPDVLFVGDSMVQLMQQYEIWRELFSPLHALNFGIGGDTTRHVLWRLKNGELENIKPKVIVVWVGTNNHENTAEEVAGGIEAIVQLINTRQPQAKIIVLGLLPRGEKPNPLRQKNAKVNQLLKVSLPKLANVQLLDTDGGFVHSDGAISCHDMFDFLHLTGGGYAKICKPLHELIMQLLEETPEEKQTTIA

In order of falling inhibition:
1. O=C(N/N=C/c1c(O)n(Cc2ccccc2)c(=O)[nH]c1=O)c1ccccc1  18.9%
2. Cc1cccc(OP(=O)(Oc2cccc(C)c2)OC(c2ccccc2)C(F)(F)F)c1 (stereo not given)  10.7%
3. O=C(CSC1c2ccccc2-c2ccccc21)N/N=C/c1ccccc1  8.06%
4. CNC(=O)O/N=C(\N)Cc1csc2ccccc12  7.09%
5. CCCCCCN=C(CC)c1c(O)n(CCCC)c(=O)[nH]c1=O  5.01%
6. Cc1ccc(Cn2c(C)c3cnn(CC(=O)N4CCC5(CC4)OCCO5)c(=O)c3c2C)cc1  4.99%
7. O=C(NCC(c1cccnc1)N1CCN(c2ccccc2)CC1)Oc1ccccc1 (stereo not given)  4.28%
8. N[C@@H](Cc1c[nH]c2ccccc12)c1nnc(SCc2c(F)cccc2Cl)o1  3.92%
9. CCC(=NCc1ccco1)c1c(O)n(Cc2ccccc2)c(=O)[nH]c1=O  3.82%
10. O=C1N=c2ccccc2=C/C1=C\c1c(O)[nH]c(=S)[nH]c1=O  3.53%
11. c1ccc(CCN2CCC3(CC2)OCCO3)cc1  3.22%
12. Cc1ccc(N(C)C(=O)Oc2cccc3ccc(C)nc23)cc1  2.03%
13. CCOC(=O)C1(c2ccccc2)CCN(CC(O)c2ccc(NC(C)=O)cc2)CC1 (stereo not given)  0.73%
14. CN(C)CC1Oc2ccccc2OC1(O)c1ccccc1 (stereo not given)  0.51%
15. CCC(C)(O)C(=O)OC1C(=O)OC2CC3C(C)=CC(=O)C(O)C3(C)C3C4(O)OCC23C1C(C)C4O (stereo not given)  -0.05%
16. CN(C)CC1CCCCC1OC(=O)c1ccc(Cl)c(Cl)c1 (stereo not given)  -0.45%
17. CC1=CC(=Cc2sc3ccccc3[n+]2C)C=C(C)O1  -0.8%
18. Nc1ccc(C(=O)N/N=C2/CN3CCC2CC3)cc1  -0.84%
19. CCCCCn1c(=O)c(C(=O)Nc2c(C)n(C)n(-c3ccccc3)c2=O)c(O)c2ccccc21  -3.03%
20. O=c1[nH]c(O)c(C=Nc2cc(F)cc(F)c2)c(=O)[nH]1  -5.42%

For `Cc1ccc2c(c1)=C/C(=C\c1c(O)[nH]c(=O)[nH]c1=O)C(=O)N=2`, the inhibition was 24.9% (active).
For `CNC(=O)O/N=C(\N)Cc1csc2ccc(Cl)cc12`, the inhibition was 71.7% (active).
With `CC(C)(C)c1ccc(CN2C(=O)CN=C(c3ccccc3)c3ccccc32)cc1` the inhibition was 88% (active).
For `CC/C(=N\NC(=O)c1ccccc1O)c1c(O)n(Cc2ccccc2)c(=O)[nH]c1=O`, the inhibition was 26.1% (active).
`O=C(OCCN1CCOCC1)C1(c2ccccc2)CCCC1` was tested, and the inhibition was 36.1% (active).
